We go through 20 sequences from the OligoGym collection.
Also: reference of the scale not given here.

The experiment concerns the target BCL7A. Put plainly: pooled miR-30 sensor sort-seq; sequence = guide strand. The note with it: shRNA.
Take TTCATCGAATGTTCCATCGAGG: the sensor-assay potency score (higher = more potent) is -0.362.

Consider TAGGGATGTGTCACCAACGGTC, for which the sensor-assay potency score (higher = more potent) is -0.791.

For TTGTTTTTGTCATCAACCTTGG, the sensor-assay potency score (higher = more potent) was -0.192.

Consider TTGATATCATCTTTGGCCCGGC, for which the sensor-assay potency score (higher = more potent) was -0.0024.

TTTCTCTGAGCTGTTCATCGAA: the sensor-assay potency score (higher = more potent) was -0.326.

In the case of TTTTGCAGTCTTGTCATTCTGC, the sensor-assay potency score (higher = more potent) worked out at 0.59.

In the case of TACAGCAGCAACACAAATGGAA, the sensor-assay potency score (higher = more potent) is -0.286.

ATAATGAACATTCCAAACCATG: the sensor-assay potency score (higher = more potent) was -1.57.

Consider ATTCTGACCACTGCGATCCTGC, for which the sensor-assay potency score (higher = more potent) was -0.637.

As for TTCAGGAACATTTTGATTCTTC, the sensor-assay potency score (higher = more potent) was -0.0367.

On to TACTGCTGTACAACACACCAAA, for which the sensor-assay potency score (higher = more potent) was -0.883.

As to TAACACACAACTCAAAGGGAGT, the sensor-assay potency score (higher = more potent) is -1.29.

As to TTGAAATTCAGGAACATTTTGA, the sensor-assay potency score (higher = more potent) is -0.466.

In the case of TTCTCTGAGCTGTTCATCGAAT, the sensor-assay potency score (higher = more potent) is -0.798.

In the case of TAGTAGTTCTGTTCGCACCCAA, the sensor-assay potency score (higher = more potent) was determined as 0.392.

For TTAGAAAATGGAATCCAGCAGA, the sensor-assay potency score (higher = more potent) is -0.0728.

In turn, TATCGTTACATAGAGAAGTGGG gave a sensor-assay potency score (higher = more potent) of 0.305.

TTTAAGACAGAAACCTTTCGGC gave a sensor-assay potency score (higher = more potent) of 0.668.

In the case of TTGTACAAACCATATCTACTGA, the sensor-assay potency score (higher = more potent) was -0.0617.

In the case of AACATTTTGATTCTTCTCGAAG, the sensor-assay potency score (higher = more potent) was -1.09.
